Measured values taken from PubChem BioAssay AID1159506 (National Center for Advancing Translational Sciences (NCATS), 2015).
In all, about 59,000 sequences were measured (the read-out: median about -0.00055, lowest 2% from about -2 on). This excerpt belongs to a sample that is enriched for the lowest values.

Experiment: Identification of proteins required for the processing of the EWS-FLI1 nascent transcript;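 note: robust z of luciferase light less the median z of siRNAs with the same seed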
Settings: TC32 Ewing sarcoma NR0B1-luc vs CMV-luc (EWS-FLI1 target promoter against control promoter), 48 h; screened at 20 nM (by protocol)
Outline: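 Genome-wide siRNA screen (Ambion v4.1, three siRNAs per gene, 20 nM final, RNAiMax) in Ewing sarcoma TC32 cells carrying NR0B1-promoter or CMV-promoter luciferase; OneGlo luciferase read 48 h post-transfection. Data normalized, z-score-MAD transformed and seed-adjusted.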

Sequence	seed-corrected z-score
AAUAUGUCCAGCCCAGCUG against CLIC1	-0.000686
UCCUUGGUCACUGUCGCUC against KLF7	-0.201
UCUGCGAUCAGUACCACUG against RBBP4	0.278
UCGCGGAUCUCCUUUGUGG against HMGN2P18	-0.51
UACUUGAGCACGUCGAUGA against C19orf68	-0.256
UCUGGUUCCAGGUUGCUUA against SFXN3	-2.37
UUUGGUUGAAGGGACCCUC against OR1J2	0.501
UGGGUGUUCAUGACCUGCC against LMF1	-2.6
UAGAGUGCUAAGGACAGGG against GFI1B	0.226
UAAGCAGCUUGUAUUGCUC against KIAA0513	0.461
UUACUGGGAAUAGCACUGC against ITGA5	0.318
UCUGUAACAUGCGGAGUUC against M1AP	-0.631
UCAGUUUUAGGAUAUAUAC against USP46-AS1	0.575
UCUGGUGGUGGUCUGAGUC against ZFP64	-3.19
AACUAAACCAGCUCGCUUC against LRRC8C	2.39
UACGGUAUGACUUUCGUUG against RPL23	-2.37
UUUAUAGUUGGUUAGGUUC against EPB42	-0.0918
UCUGGUUCCUCUUUAAGUG against RPL27A	-3.53
UUCCUUCCAGGACAUGAGC against MIR503HG	-2.21
UCAGUGGAAGGAAUCCUCA against OR13C8	1.06
UAAGUUCUUGUAUCUUCCC against ATP6V1G3	0.313
AACUGGGACUUGUUUUACC against FAM83F	0.219

Sequence	seed-corrected z-score
UACCCAUCAAAGCAAUCGC against LTBP1	-0.403
UCGCUUCCCAGAAUUGCUG against GPR65	1.15
UAAUCUUUUCAUGCAACUC against SNCA-AS1	-2.06
AUGGUCUUGCCAUCUACCG against RABL2A	-2.05
AACGGGAACACCGACAACA against OPRL1	-0.00815
UUUCUGACCACGUCUAGCA against PEX11B	0.368
UCUUGACUGACUUUCUUCU against FAM173B	-2.2
UGACUUCACCCAGAAGCAC against SLC25A41	-0.697
UUCAUUAUUAUCUCAGGAG against RFC3	-1.02
AAAUCUUACAGACUGGUUC against BEX1	-0.486
UUAAUAACCUCAGAAAUGG against TCTEX1D1	0.0567
UCCCUGACAACUCCAGGGU against CLDN9	0.379
ACAGUUGCCCUUGUCCUGG against LOC440292	-3.34
AAAACUAUUGGUUUCUUCC against GCOM1	-0.0313
UGACUUAUGAACAUCAAAG against KLHL31	-1.09
AACCGAGUCAGAAUGGUGC against SDC1	0.384
AAAGUAUAAUGGAUGUAUC against GNAI1	-0.47
UGAGUUCCGACACUCCAUC against EIF4EBP1	0.187
UUUUGGACAGGACCGUUGG against SEC24A	0.282
AAUGGUAGUAGCGGAAUCG against SLC12A6	-1.16
AAAGUCUCCAGUUAAUAGC against MRPL46	1.41
UAAAUUUGUCGAGUUGCUC against CFAP99	0.485

Sequence	seed-corrected z-score
UUAUGCUAAAAUCUACUCC against TNKS2	-1.04
UCACCUACUUCGAUCUUCC against MECOM	-0.295
UACAUCCUCAUUAUAGGUU against ZNRF2	-0.243
UAUUGAUCUGCCGAGGAGC against CYFIP1	-0.5
UUGGGUUUCGGACCUCUCU against CBX7	0.219
UAUUGUUCUUGUCCUUUUG against TERF1	-0.319
UCUGGGUACAAUCUGGUGU against CHCHD10	-2.26
AACAGGACAAUUUUAGCAC against OR1L1	-2.6
AUUCCGACCAUGGUAAAUG against NAAA	0.829
ACAUCAUCCACUUCGUUCC against UNC93B1	-3.19
UUGUUGACCAUAGCUACUC against EWSR1	-4.01
UCGGUAAUCCGGGUGAAGC against FGF14-AS2	-0.163
UUGCGAUGGAAAGACAUGU against CD5	0.451
UUUCUUCACGUGGAUAGCC against GABRG2	0.574
UCUCCUAUAGGACCUGUGC against MGAM	-0.17
UGAGCCUUGAGUGCACUGG against LOC729047	0.713
UUUCAUCUCUCUUAGAUAC against AP3S1	-0.346
ACAGUAAUCCAUAUGGAGG against GPR139	0.177
UACAGUACAAACAAGGCUG against CEBPA	-0.377
UCUGUUCUCGGUCAAAGAC against DCAF11	-0.91
UGUAGGAUCUGUCUCCAGG against LOC728587	-0.669
AUCUCUUCCACUUCCGAGG against SMARCB1	-2.19

Sequence	seed-corrected z-score
UGUAUAACCUGGCUCUCUG against FAM45BP	-0.888
UAUCCUAAAAUCGCUGUUG against ARNTL2	-0.114
UUCAGCAUAAAGACUGAUC against VPS41	-0.683
UACGAGGAUGUUGUAUUCC against N4BP1	-0.092
UUGCCUUCCAAGUUCUUUC against TNP2	-0.491
UAUCUAGUAGUAGUUCACC against CAB39	0.229
UGUUUCUACCCUUUGCUCC against FAM174B	-0.127
UAGUUGUCGGUAUCUGUCC against CSPP1	-2.38
AAUUGUUCACUGACCAGGC against WNT8A	-0.645
UGUGAGAUCAGGAAUUGAC against TMEM65	-0.934
UGUCGUAUCUCUCUUCAUC against TNNI3	-0.115
UUGGUUGUCAGAGUAGGUG against HSPA1L	-2.39
UCCCGGUACAUGUUGUGGG against RPL18A	-2.34
AAAAGUCCUAGCAUAUUCC against ZER1	0.406
UAUUAUCAAUGGUCCAGGG against AAGAB	0.496
UUAUGAACCCUGGAGCUCC against ADRB3	0.000803
ACAGGUGCAAACAAAGAGC against TMEM167B	-2.18
UCAAGUCCGACUUGGAGCG against FAM110A	-0.0203
AAUGAUAUCUGUGAUCGCC against RABGEF1	-0.242
